From PubChem BioAssay
Calls of active or inactive are those of the source.

Assays:
[1] = system: Plasmodium falciparum Sir2 (PF13_0152, Sir2A); test: pfSir2 binders on small-molecule microarrays, primary screen, biochemical, small-molecule microarray, 635 nm fluorescence (AID 1098); details: small-molecule microarray binding, fluorescence 635 nm; higher = more signal;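 note: score merges spot fluorescence intensity with its signal-to-noise ratio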
[2] = small-molecule microarray binders of probe aDKK1, primary screen, biochemical, biotinylated probe, 635/667 nm fluorescence (AID 1099); details: higher = more signal;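 note: score merges 667nm spot fluorescence with signal to noise across triplicate slides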
[3] = small-molecule microarray binders of probe aCHRDL2, primary screen, biochemical, biotinylated probe, 635/667 nm fluorescence (AID 1100); details: higher = more signal
[4] = splicing luciferase reporter signal modulators, primary screen, spliceosome inhibition project, cell-based, HEK293, splice +/- reporter (AID 1101); details: luminescence, 24 h, higher = more signal, called active from +8 up or from −8 down;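 note: HEK293 cells carrying a splicing-competent luciferase reporter gene; test concentration not given here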
[5] = target: Fibroblast growth factor 10 (Homo sapiens) (UniProt O15520); test: FGF10 binders on small-molecule microarrays, primary screen, biochemical, small-molecule microarray, 635 nm fluorescence (AID 1102); details: FGF10 binding, fluorescence 635 nm, higher = more signal
Chain of Fibroblast growth factor 10 (Homo sapiens) (O15520 whole entry, looked up): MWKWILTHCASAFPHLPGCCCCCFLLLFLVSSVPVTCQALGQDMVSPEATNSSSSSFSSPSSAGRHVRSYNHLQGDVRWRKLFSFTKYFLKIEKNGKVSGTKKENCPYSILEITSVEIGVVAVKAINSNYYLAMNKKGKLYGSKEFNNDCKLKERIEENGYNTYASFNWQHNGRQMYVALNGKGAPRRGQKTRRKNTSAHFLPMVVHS

[6] = system: glycogen synthase kinase-3 (GSK3A per assay name; protocol says GSK3B); test: GSK3 binders on small-molecule microarrays, primary screen, biochemical, small-molecule microarray, 635 nm fluorescence, GSK3A (AID 1103); details: small-molecule microarray binding, fluorescence 635 nm; higher = more signal; note: the record names both GSK3A and GSK3B
[7] = target: Epidermal growth factor receptor (Homo sapiens) (UniProt P00533); test: EGFR binders on small-molecule microarrays, primary screen, biochemical, small-molecule microarray, 635 nm fluorescence (AID 1104); details: EGFR binding, higher = more signal;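 note: score merges 667 nm emission intensity with spot signal to noise over triplicate slides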
Chain of Epidermal growth factor receptor (Homo sapiens) (P00533 whole entry, looked up): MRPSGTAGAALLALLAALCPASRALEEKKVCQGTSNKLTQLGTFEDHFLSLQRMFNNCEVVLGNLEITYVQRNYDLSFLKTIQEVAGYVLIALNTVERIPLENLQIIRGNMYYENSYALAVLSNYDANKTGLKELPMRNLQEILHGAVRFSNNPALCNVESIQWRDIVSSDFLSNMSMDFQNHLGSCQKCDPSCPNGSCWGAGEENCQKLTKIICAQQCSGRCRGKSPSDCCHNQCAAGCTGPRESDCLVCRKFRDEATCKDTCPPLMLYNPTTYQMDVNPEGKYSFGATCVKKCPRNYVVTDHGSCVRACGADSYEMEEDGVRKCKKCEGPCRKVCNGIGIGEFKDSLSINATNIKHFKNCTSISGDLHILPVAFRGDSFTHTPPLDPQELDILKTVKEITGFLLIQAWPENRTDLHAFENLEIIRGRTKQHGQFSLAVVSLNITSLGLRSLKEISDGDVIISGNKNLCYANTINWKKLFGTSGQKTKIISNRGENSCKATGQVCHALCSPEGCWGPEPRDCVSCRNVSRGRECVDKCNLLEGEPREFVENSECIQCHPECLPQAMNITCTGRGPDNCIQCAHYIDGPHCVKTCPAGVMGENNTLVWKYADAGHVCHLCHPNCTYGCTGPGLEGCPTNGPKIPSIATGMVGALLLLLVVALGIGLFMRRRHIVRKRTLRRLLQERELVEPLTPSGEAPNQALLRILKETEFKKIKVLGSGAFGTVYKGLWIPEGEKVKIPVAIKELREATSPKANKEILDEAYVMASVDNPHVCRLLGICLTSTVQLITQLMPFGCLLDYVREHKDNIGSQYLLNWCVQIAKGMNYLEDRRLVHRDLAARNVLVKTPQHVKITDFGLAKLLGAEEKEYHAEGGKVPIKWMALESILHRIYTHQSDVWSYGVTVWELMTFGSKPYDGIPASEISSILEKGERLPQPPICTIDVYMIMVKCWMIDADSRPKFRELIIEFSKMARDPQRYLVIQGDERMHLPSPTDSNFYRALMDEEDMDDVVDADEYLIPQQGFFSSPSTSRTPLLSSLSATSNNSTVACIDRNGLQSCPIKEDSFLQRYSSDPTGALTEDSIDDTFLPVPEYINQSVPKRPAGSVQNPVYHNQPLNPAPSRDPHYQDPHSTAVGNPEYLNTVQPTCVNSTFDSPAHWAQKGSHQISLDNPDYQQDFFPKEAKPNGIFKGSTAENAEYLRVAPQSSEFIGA

[8] = target: Follistatin-related protein 3 (Homo sapiens) (UniProt O95633); test: FSTL3 binders on small-molecule microarrays, primary screen, biochemical, small-molecule microarray, 635 nm fluorescence (AID 1105); details: FSTL3 binding, higher = more signal;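 note: score merges emission near 667 nm and signal to noise per printed spot across three slides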
Chain of Follistatin-related protein 3 (Homo sapiens) (O95633 whole entry, looked up): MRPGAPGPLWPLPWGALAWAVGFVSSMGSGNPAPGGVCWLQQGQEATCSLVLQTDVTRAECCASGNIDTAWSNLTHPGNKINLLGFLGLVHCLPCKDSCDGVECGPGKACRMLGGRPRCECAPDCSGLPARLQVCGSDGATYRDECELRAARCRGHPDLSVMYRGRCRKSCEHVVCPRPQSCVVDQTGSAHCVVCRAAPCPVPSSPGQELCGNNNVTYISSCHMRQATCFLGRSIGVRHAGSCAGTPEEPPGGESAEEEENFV

[9] = target: Dickkopf-related protein 1 (Homo sapiens) (UniProt O94907); test: DKK1 binders on small-molecule microarrays, primary screen, biochemical, small-molecule microarray, 635 nm fluorescence scan (AID 1106); details: DKK1 binding, higher = more signal;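 note: score merges emission near 667 nm with signal to noise over three replicate slides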
Chain of Dickkopf-related protein 1 (Homo sapiens) (O94907 whole entry, looked up): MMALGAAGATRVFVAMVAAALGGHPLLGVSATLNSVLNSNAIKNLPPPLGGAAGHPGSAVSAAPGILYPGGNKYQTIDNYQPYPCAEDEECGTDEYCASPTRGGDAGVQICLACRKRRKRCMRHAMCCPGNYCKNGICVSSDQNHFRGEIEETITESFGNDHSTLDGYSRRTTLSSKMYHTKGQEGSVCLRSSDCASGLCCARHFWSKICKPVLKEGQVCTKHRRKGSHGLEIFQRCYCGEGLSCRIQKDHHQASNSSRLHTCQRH

[10] = system: Inhibin beta A chain (activin A); test: INHBA (activin A) binders on microarrays, primary screen, biochemical, small-molecule microarray, 635 nm fluorescence scan (AID 1107); details: small-molecule microarray binding, higher = more signal;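 note: mouse activin A protein probed at 4.33 µg/mL on printed slides; score merges bound-protein fluorescence near 667 nm with spot signal-to-noise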
[11] = system: Human papillomavirus type 1a protein E7 (residues 44-93); test: HPV1a E7 fragment binders on microarrays, primary screen, biochemical, small-molecule microarray, residues 44-93, 635 nm fluorescence (AID 1108); details: small-molecule microarray binding, fluorescence 635 nm; higher = more signal;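 note: E7 fragment applied at 1 µg/mL in TBST for 1 h at 4 C; score combines spot fluorescence with its signal to noise ratio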
[12] = modulators of HCV replicon luciferase signal, primary screen, HCV replication inhibitor project, Huh7 cells, luciferase reporter (AID 1109); details: 48 h, higher = more signal;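 note: huh7 hepatoma cells harbouring a luciferase neomycin HCV replicon reporter; luciferase luminescence as measure of HCV replicon replication; test concentration not given here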
[13] = target: Left-right determination factor 2 (Homo sapiens) (UniProt O00292); test: LEFTY2 binders on small-molecule microarrays, primary screen, biochemical, small-molecule microarray, 635 nm fluorescence scan (AID 1110); details: LEFTY2 binding, higher = more signal
Chain of Left-right determination factor 2 (Homo sapiens) (O00292 whole entry, looked up): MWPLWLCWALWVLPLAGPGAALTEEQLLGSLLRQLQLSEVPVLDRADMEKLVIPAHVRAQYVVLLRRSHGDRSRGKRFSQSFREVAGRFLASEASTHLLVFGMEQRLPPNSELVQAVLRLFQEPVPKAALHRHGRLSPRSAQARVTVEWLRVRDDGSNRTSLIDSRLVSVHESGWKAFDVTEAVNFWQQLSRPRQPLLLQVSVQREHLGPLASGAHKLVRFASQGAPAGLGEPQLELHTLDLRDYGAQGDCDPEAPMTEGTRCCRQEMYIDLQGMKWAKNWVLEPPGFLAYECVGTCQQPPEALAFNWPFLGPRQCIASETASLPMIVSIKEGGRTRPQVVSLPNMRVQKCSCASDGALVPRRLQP

[14] = target: Calmodulin-1 (Homo sapiens) (UniProt P0DP23); test: CALM1 binders on microarrays, EGTA buffer, profiling panel, biochemical, small-molecule microarray, Cy5-labelled CALM1 (AID 1111); details: Cy5-CALM1 binding fluorescence, higher = more signal;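 note: labelled calmodulin applied in Tris saline Tween buffer holding calcium plus EGTA and DTT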
[15] = target: Calmodulin-1 (Homo sapiens) (UniProt P0DP23); test: calcium-bound CALM1 binders on microarrays, profiling panel, artefact control for SMM control-protein annotation, biochemical, small-molecule microarray, Cy5-labelled CALM1, plus calcium (AID 1112); details: Cy5-CALM1 binding fluorescence, higher = more signal;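 note: score merges spot fluorescence with signal to noise from triplicate slides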
[16] = small-molecule microarray binders of probe aWnt5a, primary screen, biochemical, biotinylated probe, 635/667 nm fluorescence (AID 1113); details: higher = more signal;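 note: score merges 667 nm fluorescence intensity with signal-to-noise per printed feature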
[17] = small-molecule microarray binders of probe aShh, primary screen, biochemical, biotinylated probe, 635/667 nm fluorescence (AID 1114); details: higher = more signal;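 note: probe is biotin-labelled aShh protein from a stem cell growth factor screen; measures binding of labelled protein to compounds printed on the slide; score merges feature fluorescence at 667 nm with signal-to-noise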
[18] = small-molecule microarray binders of probe aNog, primary screen, biochemical, biotinylated probe, 635/667 nm fluorescence (AID 1115); details: higher = more signal;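 note: probe is biotinylated aNog protein used at 0.15 µg/mL for 1 h at 4 C; z-score combines 667 nm fluorescence of each spot with its signal to noise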
[19] = target: Torsin-1A-interacting protein 1 (Homo sapiens) (UniProt Q5JTV8); test: LAP1 binders from COS7 cell lysate, primary screen, small-molecule microarray, 635/667 nm fluorescence (AID 1116); details: COS7-hLAP1 lysate binding, 635 nm fluorescence, higher = more signal
Chain of Torsin-1A-interacting protein 1 (Homo sapiens) (Q5JTV8 whole entry, looked up): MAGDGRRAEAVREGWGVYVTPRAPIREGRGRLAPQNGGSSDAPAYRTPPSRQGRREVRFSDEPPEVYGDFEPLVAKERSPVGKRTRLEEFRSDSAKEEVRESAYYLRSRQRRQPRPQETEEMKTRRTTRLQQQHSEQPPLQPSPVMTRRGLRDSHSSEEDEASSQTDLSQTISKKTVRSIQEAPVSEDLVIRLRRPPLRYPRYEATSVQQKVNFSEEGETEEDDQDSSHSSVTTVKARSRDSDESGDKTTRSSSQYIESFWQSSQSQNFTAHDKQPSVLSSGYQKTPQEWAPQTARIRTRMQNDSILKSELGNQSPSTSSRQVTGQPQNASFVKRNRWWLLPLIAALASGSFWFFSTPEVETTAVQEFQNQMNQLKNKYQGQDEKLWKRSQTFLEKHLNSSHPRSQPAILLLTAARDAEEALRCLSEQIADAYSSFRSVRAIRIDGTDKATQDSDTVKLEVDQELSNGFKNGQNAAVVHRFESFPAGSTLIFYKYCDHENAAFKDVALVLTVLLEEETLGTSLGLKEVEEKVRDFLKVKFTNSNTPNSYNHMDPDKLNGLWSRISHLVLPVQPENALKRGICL

[20] = target: Alpha-bungarotoxin (Bungarus multicinctus) (UniProt P60615); test: alpha-bungarotoxin binders on microarray, profiling panel, artefact control for SMM control protein annotation, biochemical, small-molecule microarray, Alexa647 label, 635/667 nm fluorescence (AID 1117); details: alpha-BTX-A647 binding fluorescence, higher = more signal
Chain of Alpha-bungarotoxin (Bungarus multicinctus) (P60615 whole entry, looked up): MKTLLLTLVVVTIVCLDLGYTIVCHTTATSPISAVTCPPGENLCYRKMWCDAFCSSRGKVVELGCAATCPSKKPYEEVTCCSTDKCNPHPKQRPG

SMILES	composite z-score [1]	composite z-score [2]	composite z-score [3]	z-score [4]	composite z-score [5]	composite z-score [6]	composite z-score [7]	composite z-score [8]	composite z-score [9]	composite z-score [10]	composite z-score [11]	z-score [12]	composite z-score [13]	composite z-score [14]	composite z-score [15]	composite z-score [16]	composite z-score [17]	composite z-score [18]	composite z-score [19]	composite z-score [20]
OCCCC1=CC(c2ccc(CN3CCCC3)cc2)N(Cc2cc3c(cc2Br)OCO3)CC1 (stereo not given)	0.216	0.0738	0.732	0.361 (inactive)	0.477	0.328	0.259	0.809	1.14	1.57	-0.377	-3.23	0.477	-0.464	-0.811	-0.0735	0.0611	0.162	1.17	0.396
CC(C)N1C(=O)C[C@@](C(=O)NC2CC2)(c2ccc([N+](=O)[O-])cc2)[C@H]1c1ccc(CO)cc1	-0.66	0.34	0.993	-1.34 (inactive)	-0.576	-0.3	-1.18	-1.1	-0.674	-1.48	1.3	-1.2	-1.15	-0.673	-0.606	-0.0934	-0.0709	-0.566	-0.315	0.181
CCCCC=C[C@@H](NC(=O)OCc1ccccc1Cl)c1ccccc1	0.732	1.53	1.09	0.233 (inactive)	0.431	1.29	0.566	1.19	-0.193	0.709	1.4	-0.0468	0.39	1.35	1	1.08	1.97	3.06	0.28	0.922
NC(=O)NCC#Cc1ccc2c(c1)[C@]1(C(=O)N2)[C@H](c2ccccc2OCCO)N2[C@H](c3ccccc3)[C@H](c3ccccc3)OC(=O)[C@H]2[C@@H]1C(=O)NC[C@H](O)c1ccccc1	0.342	-0.224	0.699	-1.14 (inactive)	-0.491	-0.659	-0.895	-0.355	-0.548	0.472	1.36	-0.651	-0.568	-0.157	0.501	-0.0981	0.0141	-0.213	0.395	1.1
CO[C@H]1O[C@H](CO)[C@@H](OC(=O)Nc2ccc(Br)cc2)[C@@H]2OC(=O)[C@@H](Cc3ccccc3)C/C=C/C[C@H](Cc3ccccc3)C(=O)O[C@@H]12	0.939	-0.139	0.265	-0.913 (inactive)	0.767	0.602	-0.265	-0.0749	-0.0375	0.517	0.816	-3.75	0.142	0.534	0.149	0.218	0.0483	1.04	0.325	0.804
CC(=O)N1CC2(CC2)CC1c1ccccc1 (stereo not given)	-0.295	0.234	-0.0067	0.665 (inactive)	0.281	0.152	0.461	-0.154	-0.0538	0.791	0.753	0.677	0.171	0.107	0.0916	1.19	-0.227	2.15	0.791	-0.217
CC1CC/C=C\[C@H]2OC34C=CCN(C(C)(C)C)C(=O)[C@H]3N(CCCCCO)C(=O)[C@@H]4C2C(=O)O1 (stereo not given in full)	0.261	-0.27	0.2	-0.0565 (inactive)	-0.899	-0.696	-1.08	-0.852	-1.16	0.0607	-1.33	0.095	-0.464	-0.835	-0.517	-0.199	-0.283	-0.0105	-0.348	-1.25
O=C1[C@H]2C=C(I)[C@H](C[C@@H]2OCCOCCO)[C@@]12CO2	0.558	-0.261	-0.751	-0.0672 (inactive)	0.954	0.671	0.83	1.12	0.459	0.555	0.496	-2.21	0.547	-0.315	-0.876	-0.26	-0.243	0.101	0.269	-0.0432
CC(C)[Si](C#CCCCC#N)(O[C@H](c1ccccc1)c1cn(Cc2ccccc2)nn1)C(C)C	0.562	-0.17	-0.65	-1.08 (inactive)	1.01	1.15	0.494	1.21	0.869	0.105	0.157	-0.147	-0.0465	-0.321	-0.458	-0.252	0.0469	0.111	0.439	-0.199
COC(=O)C1(CC(C)C)C=C2C(=C(c3ccccc3)C(=O)C2C)CN1 (stereo not given)	0.055	1.49	1.36	1.45 (inactive)	0.896	-0.713	0.233	0.261	-1.19	1.53	-0.518	-1.33	-0.844	-0.0555	0.358	0.554	0.538	0.689	1.09	-0.194
CC[C@@H]1C=C(C(=O)O)[C@H](c2ccccc2)N1S(=O)(=O)c1ccc(C)cc1	1.69	0.748	0.853	0.0795 (inactive)	0.825	0.52	-0.482	0.0194	-0.294	0.941	0.807	-1.33	0.0801	1.6	1.03	-0.113	0.162	-0.398	0.599	1.39
CCCCCC1=C2CNC(C)(C(=O)OC)C=C2C(C)C1=O (stereo not given)	-0.0215	0.827	0.865	1.23 (inactive)	0.0992	-1.1	-0.476	-0.713	-0.52	1.16	-0.696	-0.654	-0.37	0.764	0.897	-0.0519	0.265	1.17	0.137	-0.0075
[N-]=[N+]=NCc1ccccc1C[C@@]1(C(N)=O)N=C(c2ccc(OCCCO)cc2)O[C@@H]1c1ccccc1	1.15	0.67	1.04	-1.01 (inactive)	0.001	-0.238	-0.892	-0.443	-1.38	0.389	1.43	-1.74	-1.41	1.85	0.989	-0.0417	-0.0035	-0.071	2.07	2.33
C=CCC(OC(C)=O)[C@@H]1[C@@H](N(Cc2cccc3ccccc23)C(=O)Cc2ccc(OC)cc2)c2cc(OCCCO)ccc2N1C(=O)c1ccc(-c2ccccc2)cc1 (stereo not given in full)	-0.203	0.0699	0.44	-0.279 (inactive)	-0.249	-0.179	0.347	-0.0555	-0.324	1.43	-0.446	0.321	-0.279	-0.228	0.726	-0.157	-0.156	0.546	0.435	0.28
CC(C)C(CO)N1C(=O)[C@@H]2C3C(=O)OCCC/C=C\[C@H]3OC23C=CCN(Cn2nnc4ccccc42)C(=O)[C@@H]13 (stereo not given in full)	0.192	-0.0842	0.543	0.323 (inactive)	-0.727	-0.2	-0.636	-0.359	-1.13	0.223	1.32	0.236	-0.874	-0.42	0.0878	-0.202	-0.229	0.407	1.92	-1.15
CCCNC(=O)[C@@H]1c2ccccc2C(=O)N(Cc2ccc(OC(F)(F)F)cc2)[C@H]1c1ccc(CO)cc1	1.3	0.53	0.653	0.0883 (inactive)	0.402	0.284	-0.0259	0.0777	0.0637	0.0914	0.957	-0.808	-0.144	0.222	0.237	0.0077	0.292	0.0303	0.448	0.102
